Sampled rows, rich in hits. Any-hit rate of the full collection: about 11%.
HPGD block: blocks human HPGD enzyme activity; P15428; purified HPGD, NADH fluorescence kinetic, PGE2 substrate; Potency, µM, hits mostly inhibitors; 150,000 compounds, 4.3% hits; AID 894
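NADH formation kinetics: reaction with 30 uM PGE2 and 1 mM NAD+ (final), 20 nM enzyme, Tris-HCl pH 8 with Tween 20, after 15 min compound preincubation at room temperature. Fluorescence change, last versus first of five reads.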
ALDH1A1 block: ALDH1A1 (human) enzyme inhibition; Potency, µM (top dose mostly 75.3 µM), most hits filed as inhibitors; AID 1030; Purified ALDH1A1, NADH fluorescence, propionaldehyde substrate; P00352; 220,000 compounds, 7.3% hits
Target sequence (P00352 whole entry, looked up): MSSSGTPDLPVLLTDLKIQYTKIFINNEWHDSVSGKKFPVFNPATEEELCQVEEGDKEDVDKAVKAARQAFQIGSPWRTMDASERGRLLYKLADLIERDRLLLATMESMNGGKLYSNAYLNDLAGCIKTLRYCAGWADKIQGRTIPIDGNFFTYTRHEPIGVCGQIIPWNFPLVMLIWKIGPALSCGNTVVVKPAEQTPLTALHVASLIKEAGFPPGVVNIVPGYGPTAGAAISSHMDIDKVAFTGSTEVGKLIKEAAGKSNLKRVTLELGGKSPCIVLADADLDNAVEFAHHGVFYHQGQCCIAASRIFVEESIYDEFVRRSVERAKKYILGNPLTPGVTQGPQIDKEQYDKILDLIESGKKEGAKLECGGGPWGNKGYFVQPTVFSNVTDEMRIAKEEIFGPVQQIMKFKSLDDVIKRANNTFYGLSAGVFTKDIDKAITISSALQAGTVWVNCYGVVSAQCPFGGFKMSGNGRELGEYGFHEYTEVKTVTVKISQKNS
PNC assembly inh: inhibitors of perinucleolar compartment assembly; PC3M PTB-GFP, PNC prevalence imaging, 16 h; stronger effect = lower value; activity change (PNC), negative = inhibition, % at 10 µM; 140,000 compounds, 3.1% hits; AID 2417;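 active = readout at or below -70, meaning at least 70% loss of cells showing the perinucleolar compartment, a nuclear body marking cancer cells; inconclusive = readout between -30 and a set limit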
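Compounds are pinned in duplicate onto adhered PC3M cells stably expressing GFP-tagged PTB and incubated 16 h at 37 C. Cells are then fixed, nuclei stained with Hoechst, and PNC-positive cells counted.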
Hits are given with their value; 0 = inactive; ? = inconclusive; - = not tested or not shown; [ ] = dose if it differs, or a comment. Unless noted, calls come from the whole dose curve; as a rule, active = well fitted inhibition curve with a large enough effect (not every such curve was filed as active); inconclusive = small, poorly fitted or top-dose-only effect, or another doubt; inactive = no such curve, though single readings can be large or run the other way.

SMILES	HPGD block	ALDH1A1 block	PNC assembly inh
Cc1cc(=O)[nH]c(-n2ncc(C#N)c2N)n1	-	0	-
CO[C@H]1COC(=O)[C@H](C)NC(=O)C/C=C\[C@@H](C)[C@H](OC)COC(=O)[C@@H](OCc2ccccc2)/C=C\[C@@H]1C	-	0[13.5 µM]	-
CC1Cc2ccccc2N1C(=O)CSc1nnc2sc3ccccc3n12 (configuration not stated)	0	14µM	?
Cn1c(-c2cccc([N+](=O)[O-])c2)cnc1NCc1cccc([N+](=O)[O-])c1	-	4.7µM	-
Cc1cccc(OCC(=O)N/N=C/C=C/c2ccco2)c1	0	?	0
COc1ccc2c(c1)Cc1sc(NC(=O)c3ccccc3)nc1-2	?	?	0
O=C(O)CC(=O)Nc1ccccc1	0	0	0
CC(=O)Nc1ccccc1NC(=O)c1ccc(C)c(C)c1	-	0	-
COc1cccc(CNC(=O)CCC2CCCN(C(=O)C3=CC(=O)CC(C)(C)O3)C2)c1 (configuration not stated)	-	0	-
Cc1ccccc1C(=O)c1cccn1CC(=O)NCC1CCCO1 (configuration not stated)	-	0	0
CC(=O)NC1C(=O)N=C(SCC(=O)Nc2cccc(Cl)c2)NC1=O (configuration not stated)	-	28µM	-
Cc1cc(C2=NNC(=NC3CC3)SC2)c(C)n1Cc1ccco1	0	20µM	0
CC(Sc1nncs1)C(=O)NCC(=O)Nc1ccc(F)c(F)c1F (configuration not stated)	-	0	-
O=[N+]([O-])c1cc(F)c2cccnc2c1O	-	18µM	-
O=C(O)C(Cc1c[nH]c2ccccc12)N1C(=O)c2ccccc2C1=O (configuration not stated)	-	0	-
CC(=O)NCc1ccc(C(=O)CCl)cc1	-	0.35µM	-
COc1ccc(N=C2CCS(=O)(=O)c3sccc32)cc1	-	10µM	-
C/C(=N\NC(=O)CSc1nc(C)cc(C)n1)c1cccc([N+](=O)[O-])c1	0	0	0
COc1ccc(-n2c(=S)[nH]c3cc(C(=O)NCc4ccco4)ccc3c2=O)c(OC)c1	0	0.316µM	?
COc1cc(CN2CCN(c3ccccc3F)CC2)c([N+](=O)[O-])cc1OC	0	28µM	?
CC(C)(C)NC(=O)c1cc(C(C)(C)C)c(O)c(C(C)(C)C)c1	0	0	0
O=C(NCc1ccco1)c1cc(NS(=O)(=O)c2cccc([N+](=O)[O-])c2)ccc1O	-	11µM	-
c1ccc(-c2csc(NNC3=NCCCCC3)n2)cc1	?	32µM	0
O=C(O)CCC(=O)CCC(=O)c1ccccc1	0	?	0
CCc1ccccc1NC(=O)CC1CS(=O)(=O)CC1CC(=O)Nc1ccccc1CC (configuration not stated)	0	0	?
SMILES	HPGD block	ALDH1A1 block	PNC assembly inh
COC(=O)c1sc(-c2ccccc2)cc1NC(=O)c1ccccc1	?	0	0
Cc1cccc(NC(NC(=O)c2ccccc2[N+](=O)[O-])C(Cl)(Cl)Cl)c1 (configuration not stated)	0	0	0
CCOc1ccc(N(CC(=O)Nc2ccc(C)c(C)c2)S(=O)(=O)c2c(C)noc2C)cc1	0	0	?
CCN1CCN(c2nc3c(C)cccn3c(=O)c2/C=C(\C#N)S(=O)(=O)c2ccccc2)CC1	0	22.4µM	?
CO/N=C/C1C(=O)NN=C1c1ccccc1 (configuration not stated)	-	0	-
Cc1ccc(-n2[nH]c(C)c(C=Nc3ccc(S(=O)(=O)Nc4nc(C)cc(C)n4)cc3)c2=O)c(C)c1	22µM	0	?
C/C(N)=C(/C#N)C(=O)CSc1nc2scc(-c3ccc(F)cc3)c2c(=O)n1C	-	16µM	-
CCOC(=O)c1csc(NC(=O)Nc2cccc(Cl)c2)n1	0	0	0
COc1ccccc1NC(=S)N(Cc1ccco1)Cc1cc2cccc(C)c2[nH]c1=O	0	0	0
Cc1ccc(-n2nnnc2SCC(=O)Nc2ccc3c(c2)OCCO3)cc1C	0	?	0
Clc1cc(Cl)cc(CN2CCSCC2)c1	-	0	-
CCN(c1cccc(C)c1)S(=O)(=O)c1c(C)[nH]c(=O)[nH]c1=O	0	0	0
N#Cc1ccc(-c2ccco2)nc1SCC(=O)c1ccc(Cl)cc1	0	?	0
Cc1ccc(-c2c[nH]c(=S)n2-c2ccccc2)cc1	-	1µM	-
COc1cc(OC)c(-c2nn3c(-c4cccnc4)nnc3s2)cc1OC	-	0	0
CC1(C(=O)O)Cc2ccccc2C(=O)O1 (configuration not stated)	0	0	-101
Cc1ccc(-c2nc(NCC3CCCO3)sc2C)cc1 (configuration not stated)	-	28.2µM	-
O=C(N1CCOCC1)N1CCN(C(=O)N(c2ccccc2)c2ccccc2)CC1	0	?	0
Cc1ccc(C(=O)c2cc([N+](=O)[O-])ccc2N2CCCCC2)cc1C	0	0	?
CC(OC(=O)c1nc(-c2ccccc2)n(-c2ccccc2)n1)C(=O)Nc1cc(Cl)cc(Cl)c1 (configuration not stated)	0	0	?
CC(C)CC(NC(=O)COc1ccccc1)C(=O)O (configuration not stated)	0	0	0
CC(C)(C)N(CC#CCC1(O)c2ccccc2-c2ccccc21)CCO	-	0	-
CCc1cccc(CC)c1NC(=O)CN1C2CCCC1CC(NC(=O)Nc1cccc(OC)c1)C2 (configuration not stated)	-	0	-
Cn1c(=S)[nH]c2c(c1=O)C(C)(C)Cc1ccccc1-2	-	8.9µM	-
COC(=O)C1=C(C)OC(N)=C(C#N)C1c1cccnc1 (configuration not stated)	0	0	?
SMILES	HPGD block	ALDH1A1 block	PNC assembly inh
O=C(COC(=O)c1ccccc1NC(=O)C1CC1)c1ccc2c(c1)OCCO2	0	?	?
Cc1cc(C)nc(NC(=O)c2c(-c3ccccc3Cl)noc2C)n1	0	0	?
Cc1ccc(F)cc1NC(=S)NCCc1ccccc1	0	0	0
COc1cccc([C@@H]2Oc3ccc(Br)cc3C(=O)[C@H]2OC(=O)NCc2ccco2)c1	0	0	-
Nc1ncnc2c1nc(Sc1ccc(Cl)cc1)n2[C@H]1O[C@@H]2COP(=O)(O)O[C@H]2[C@@H]1O	0	0	-
C=CCOC(=O)C1=C(C)OC(N)=C(C#N)C1c1ccoc1 (configuration not stated)	0	0	?
COCCn1c(C)cc(C2=NNC(=Nc3ccc(Cl)cc3Cl)SC2)c1C	0	25µM	?
O=C(N/N=C/C=C/c1ccc([N+](=O)[O-])cc1)c1cccs1	15.8µM	0	0
CN(C)S(=O)(=O)c1ccc(N2CCCC2)c(C(=O)Nc2nc(-c3cc(F)ccc3F)cs2)c1	?	?	0
O=C(NCC1(N2CCCCC2)CCCCC1)C1CC(=O)N(c2ccc3c(c2)OCCO3)C1 (configuration not stated)	-	0	-
O=C(CCCCCn1c(=O)[nH]c2ccsc2c1=O)N1CCN(C2CCCCC2)CC1	0	?	0
CS(=O)(=O)Nc1ccc(C(=O)NCCc2ccccc2)cc1	0	0	0
CC(=O)CCc1c(C)nc2ccc(C)cc2c1Cl	-	0	-
CCN(CC)C(=O)c1[nH]cnc1C(=O)N[C@@H](CC(C)C)C(=O)OCc1ccccc1	-	0	-
O=C(c1ccco1)N1CCN(C(=O)C(c2ccccc2)c2ccccc2)CC1	0	0	0
CCN(CC)S(=O)(=O)c1ccc(N2CCOCC2)c(NC(=O)COc2ccccc2C#N)c1	-	13µM	-
CCn1cc(/C=N/O)c(C)n1	0	0	0
CN(C)c1ccccc1C(=O)c1ccccc1N(C)C	0	?	?
COc1nsnc1NS(=O)(=O)c1ccc(NC(=S)NC(=O)c2cccnc2)cc1	-	20µM	-
O=C(O)c1ccc(CSc2nc3ccc(NC(=O)c4ccccc4C(=O)O)cc3s2)cc1	-	0	-
CN(C(=O)c1ccc2c(c1)C(=O)N(CCC1=CCCCC1)C2=O)C1CCCCC1	14.1µM	0.794µM	0
CC1=C(C(=O)OCc2ccccc2)C(c2ccc(C3CCCCC3)cc2)NC(=O)N1CCCCCC(=O)O (configuration not stated)	0	0	-

Compound activity as filed in PubChem.
